Data reported in PubChem BioAssay (NCI).
About 83,000 compounds went through this panel and 20% of them were active in at least one assay; those are over-represented in the sample as a whole.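 Each cell line was grown in a 96-well plate and treated with one concentration of compound for 48 hours. Values below 10 were considered active.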 Activity calls are given as the source filed them.

Columns and labels:
Test in all cases: NCI-60 one-dose screen, 48 h (100 = growth as untreated, 0 = no growth, -100 = all killed)
Settings in all cases: 10 µM unless noted
[1] = system: NCI-H23 lung
[2] = system: NCI-H226 lung
[3] = system: NCI-H322M lung
[4] = system: HOP-62 NSCLC
[5] = system: NCI-H460 lung
[6] = system: NCI-H522 lung
[7] = system: A549/ATCC NSCLC
[8] = system: 786-0 renal
[9] = system: COLO 205 colon
[10] = system: DU-145 prostate
[11] = system: K-562 leukemia
[12] = system: MALME-3M melanoma
[13] = system: MDA-MB-231 breast
[14] = system: RXF 393 renal
[15] = system: SF-268 CNS
[16] = system: SF-295 CNS
[17] = system: SF-539 CNS
[18] = system: UACC-257 melanoma
[19] = system: M14 melanoma
[20] = system: HCT-15 colon

Measured: growth

C[C@]12CC[C@@H]3c4ccc(O)c([N+](=O)[O-])c4CC[C@H]3[C@@H]1CC[C@@H]2NS(=O)(=O)c1cccc(Br)c1
active: [6] -50.4% | [11] 8.39%
inactive: [1] 28% | [2] 62.4% | [3] 53.8% | [4] 78.3% | [5] 20% | [7] 19% | [8] 42.8% | [9] 101% | [10] 52.7% | [12] 31.1% | [13] 26.7% | [14] 10.4% | [15] 36.2% | [16] 53.2% | [17] 67.5% | [18] 49.1% | [19] 43.4% | [20] 26.7%

CCN1C2=C(SC(=S)C1=C1SC(C(=O)OC)=C(C(=O)OC)S1)SC(=Nc1ccc(OC)cc1)C2=O
active: [1] -42.5% | [2] -66.7% | [4] -13.7% | [5] -47.5% | [6] -15.2% | [8] -64.6% | [9] -3.6% | [10] -46.1% | [11] 7.47% | [12] -28% | [13] 4.53% | [14] -87.7% | [15] 1.48% | [16] 2.33% | [17] -24.1% | [18] -55.1% | [19] -54.7% | [20] -20.7%
inactive: [3] 48.4% | [7] 17.7%

O=C(Nc1ccc(Cl)cc1)c1cc2c(cc1O)[nH]c1ccccc12
inactive: [2] 35.9% | [3] 26.9% | [5] 12.5% | [7] 30% | [9] 87.3% | [10] 28.4% | [11] 10.9% | [12] 23.1% | [13] 36.1% | [15] 34.4% | [17] 12.4% | [19] 31% | [20] 32%
active: [1] -22.5% | [4] -2.15% | [6] -14.4% | [8] 6.54% | [14] 1.97% | [16] -43% | [18] -21.1%

CCOc1cc(-c2ccc[nH]2)[nH]c1/C=C1\N=C(C)C(C(=O)OC)=C1C
active: [1] -59.4% | [2] -61.9% | [3] -61.8% | [4] -58% | [5] -79.4% | [6] -50.1% | [7] -47.1% | [8] -50.2% | [9] -78.6% | [10] -65.5% | [11] -55.4% | [12] -61.1% | [13] -62.6% | [14] -72.5% | [15] -55.7% | [16] -69.8% | [17] -66.7% | [18] -56.7% | [19] -59.9% | [20] -27%

CCN1CCN(c2cc(-c3cn[nH]c3-c3cc(C)cc(OC)c3)nc(-c3cccnc3)n2)CC1
inactive: [1] 93.9% | [2] 99.7% | [3] 67.5% | [4] 101% | [5] 88.9% | [6] 75.6% | [7] 82.3% | [8] 58.1% | [9] 51.3% | [10] 75% | [11] 21.9% | [12] 91.9% | [13] 58.6% | [14] 61.2% | [15] 87.3% | [16] 99.9% | [17] 83% | [18] 84.8% | [19] 83.1% | [20] 19.2%

COc1ccc(C2CC(c3ccc(OC)c(OC)c3)=NN2C(=O)c2cc(OC)c(OC)c(OC)c2)cc1 (centres undefined)
inactive: [1] 46.6% | [2] 51.9% | [3] 37.7% | [4] 34.8% | [7] 27.2% | [8] 26.7% | [10] 11.6% | [11] 28.3% | [12] 57.7% | [13] 12.6% | [15] 54.7% | [18] 66.3% | [20] 32.8%
active: [5] 6.07% | [6] -35.9% | [9] 8.03% | [14] -21.4% | [16] 4.28% | [17] -14.5% | [19] -11.8%

Cc1ccccc1NC(=O)c1cc2ccccc2cc1O
inactive: [1] 10.9% | [2] 77.1% | [3] 24.6% | [4] 39.2% | [5] 38% | [6] 12.2% | [7] 39.3% | [8] 54.9% | [9] 119% | [10] 20.2% | [11] 10.9% | [13] 70.6% | [14] 22.2% | [15] 21.1% | [16] 86.4% | [17] 64.4% | [18] 68.1% | [19] 58.1% | [20] 48.5%
active: [12] -6.19%

COc1cc([C@@H]2c3cc4c(cc3C(O[C@@H]3O[C@@H]5CO[C@@H](c6cccs6)OC5[C@H](O)[C@H]3O)C3COC(=O)[C@@H]32)OCO4)cc(OC)c1O (some centres undefined)
active: [1] -32.5% | [2] -53.9% | [3] 7.81% | [4] -39.8% | [5] -36.7% | [6] -53.7% | [7] -48.3% | [8] -40.6% | [9] -23.8% | [10] -33.4% | [11] 4.5% | [12] -28.7% | [13] -18.8% | [14] -72.3% | [15] -17.1% | [16] -19.9% | [17] -35.5% | [18] -19.7% | [19] -43.2% | [20] 5.54%

N#Cc1ccc(NC(=O)Nc2ccc(Oc3ccc(NC(=O)Nc4ccc(C#N)cc4)cc3)cc2)cc1
active: [1] -0.877% | [6] -33.4% | [9] -0.221% | [11] 0.451%
inactive: [2] 42.5% | [3] 61.8% | [4] 31.6% | [5] 18.9% | [7] 26.9% | [8] 30.3% | [10] 35.3% | [12] 54.4% | [13] 53.5% | [14] 83.2% | [15] 42.1% | [16] 23.7% | [17] 71% | [18] 37% | [19] 26.2% | [20] 32.1%

Nc1nc(SCC2(CCl)COC2)c2[nH]cnc2n1
inactive: [1] 97.1% | [2] 100% | [3] 102% | [4] 89.7% | [5] 107% | [6] 80.2% | [7] 97.8% | [8] 99.4% | [9] 106% | [10] 116% | [11] 90.6% | [12] 88.8% | [13] 104% | [14] 113% | [15] 98.5% | [16] 110% | [17] 99.6% | [18] 99.1% | [19] 97% | [20] 99.6%

CC(c1ccccn1)C(C)(O)C(C)c1ccccn1 (centres undefined)
inactive: [1] 104% | [2] 103% | [3] 118% | [4] 101% | [5] 113% | [6] 112% | [7] 106% | [8] 107% | [9] 108% | [10] 101% | [11] 103% | [12] 121% | [13] 92.8% | [14] 115% | [15] 100% | [16] 107% | [17] 99.7% | [18] 99.8% | [19] 90.6% | [20] 97.4%

CC(=O)n1c2ccccc2c2ccccc21
inactive: [1] 93.7% | [2] 115% | [3] 107% | [4] 93.8% | [5] 117% | [6] 108% | [7] 107% | [8] 90.8% | [9] 148% | [10] 108% | [11] 111% | [12] 126% | [13] 126% | [14] 144% | [15] 115% | [16] 96.7% | [17] 107% | [18] 123% | [19] 103% | [20] 112%

CC12CCC3C(CCC4CC(=O)/C(=C\O)CC43C)C1CCC(=O)O2 (centres undefined)
inactive: [1] 98.8% | [2] 113% | [3] 108% | [4] 90.9% | [5] 115% | [6] 108% | [7] 106% | [8] 92.5% | [9] 150% | [10] 115% | [11] 104% | [12] 124% | [13] 111% | [14] 141% | [15] 108% | [16] 109% | [17] 111% | [18] 115% | [19] 95.2% | [20] 121%

CCCCCCCCCCCCCCCCCc1nccn1CCO
inactive: [1] 70.7% | [2] 97.3% | [3] 78.1% | [4] 68% | [5] 24.6% | [6] 52.6% | [7] 64.7% | [8] 62.3% | [9] 19% | [10] 90% | [12] 89.7% | [13] 69.6% | [14] 72.3% | [15] 73.5% | [16] 144% | [17] 66.5% | [18] 90.2% | [19] 64.9%
active: [11] 3.81% | [20] 8.52%

Cc1ccc(C(O)C2=CC(=O)c3ccccc3C2=O)cc1 (centres undefined)
inactive: [1] 89.2% | [2] 94.9% | [3] 99.3% | [4] 104% | [5] 98.4% | [6] 95.7% | [7] 102% | [8] 110% | [9] 107% | [10] 111% | [11] 112% | [12] 107% | [13] 71.1% | [14] 109% | [15] 107% | [16] 97.6% | [17] 95.3% | [18] 102% | [19] 95.7% | [20] 93.3%

CCn1c2c(c3ccccc31)SC1c3cccn3CCN1C2=S (centres undefined)
inactive: [1] 93.7% | [2] 108% | [3] 89.8% | [4] 103% | [5] 98.9% | [6] 82.1% | [7] 88.5% | [8] 102% | [9] 109% | [10] 102% | [11] 105% | [12] 112% | [13] 96.7% | [14] 151% | [15] 96.4% | [16] 106% | [17] 97.9% | [18] 98% | [20] 82.3%
